Assay results published in PubChem BioAssay (NCATS).
“And” between values parts separate entries of the source, which are not always exact repeats. Identical values can stand only once. Results filed as inconclusive are left out. Where a call stands in place of a potency, no number is given. The source made the active and inactive calls. Unless noted, calls follow the shape of the dose curve; as a rule, active = well fitted curve in the direction sought with a large enough effect; inconclusive = small, poorly fitted or top-dose-only effect, or another doubt; inactive = no such curve, though single readings can be large; an effect the other way counts as inactive or inconclusive.

Tests used:
[1] = Cell Viability - SH-SY5Y (AID 544); conditions: SH-SY5Y neuroblastoma cell viability; viability change, negative = cytotoxic: at 92.2 µM (top of the series);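 also: cells exposed to compound for 40 hours; nearly all actives have a fitted effect of over 55% in size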; also: potency is read from the fitted curve at half-maximal effect
Summary of the method: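 Cytotoxicity measured via ATP-dependent luciferase luminescence (CellTiter-Glo) following 40 h, 37 °C exposure of 1500 SH-SY5Y cells per well. Concentration-response data were fitted with the standard Hill equation to give AC50.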

[2] = Cellular Toxicity (caspase-3) Jurkat (AID 655); conditions: Jurkat caspase-3 activation, luminescence; caspase-3 activation: at 92.2 µM (top of the series), DMSO = 0%, tamoxifen = 100%;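 also: cells exposed to compound for 16 h at 37 °C before reading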
Summary of the method: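 Caspase 3/7 activation is scored as increased luminescence in Jurkat cells cultured with compound for 16 hours in complete medium. AC50 values come from Hill fits of qHTS concentration-response data normalized to DMSO and 100 uM tamoxifen controls.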

[3] = MultiTox-Fluor Cytotoxicity Assay - LYMP1-003 - Live Cells (AID 962);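 also: cells exposed to compound for 16 hours at 37 °C; cytotoxic hits lower the live-cell protease signal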
Summary of the method: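 Live-cell protease activity (GF-AFC substrate, 405/510 nm, 60 min at room temperature) after 16 h, 37 C compound exposure of human lymphoblastoid LYMP1-003 cells; concentration-response fitted to the Hill equation for AC50.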

[4] = Cell Viability - LYMP1-003 - Assay at 24 hr (AID 963)
Summary of the method: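 Concentration-response qHTS: ATP loss measured by CellTiter-Glo luminescence after 24 h compound exposure at 37 C. Cells were LYMP1-003 human lymphoblastoid, 2500 per well. AC50 derived via standard Hill equation modeling.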

[5] = Cell Viability - LYMP1-003 - Assay at 40 hr (AID 964); also: nearly all actives have a fitted effect of over 60% in size
Summary of the method: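 Viability is taken as cellular ATP, read by CellTiter-Glo luminescence after 40 h of compound exposure at 37 C. Cells: human lymphoblastoid line LYMP1-003 at 2500/well; AC50 values derived by Hill-equation fitting of concentration-response data.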

[6] = Cell Viability - LYMP2-003 (AID 965);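 also: cells exposed to compounds for 24 h before reading; nearly all actives have a fitted effect of over 50% in size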
Summary of the method: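 Acute cytotoxicity is scored as a concentration-dependent drop in intracellular ATP, measured by luciferase luminescence in human lymphoblastoid cells treated for 24 hours at 37 C. AC50 values derive from Hill-equation modelling.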

[7] = Cell Viability - LYMP2-004 (AID 966); also: nearly all actives have a fitted effect of over 65% in size
Summary of the method: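 AC50 values come from Hill modelling of concentration-dependent loss of intracellular ATP, measured by CellTiter-Glo luminescence. Human LYMP2-004 lymphoblastoid cells (2500/well) were exposed to compound for 24 h at 37 C.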

[8] = Cell Viability - LYMP2-017 (AID 972); also: nearly all actives have a fitted effect of over 55% in size
Summary of the method: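 CellTiter-Glo luminescence (cellular ATP, 30 min RT) measured cytotoxicity after 24 hr compound treatment at 37 C. Cells were a human lymphoblastoid line, LYMP2-017, plated at 2500/well and incubated 5 hr first; concentration-response fitted with Hill equation for AC50.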

[9] = Cell Viability - LYMP2-019 (AID 973); also: nearly all actives have a fitted effect of over 55% in size
Summary of the method: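 AC50 values come from Hill-equation fits of luminescent intracellular ATP (CellTiter-Glo, 30 min, room temperature) following 24 h compound exposure at 37 C. Cells: LYMP2-019 lymphoblastoid line, 2500 per well, in complete culture medium.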

[10] = Cell Viability - LYMP2-025 (AID 976)
Summary of the method: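 Cytotoxicity read as loss of intracellular ATP (luciferase luminescence) after 24 h compound treatment at 37 C. Uses LYMP2-025 lymphoblastoid cells in 1536-well format; Hill-equation modelling gives AC50; tetraoctylammonium bromide as positive control.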

[11] = Cell Viability - LYMP2-007 (AID 979);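 also: cells exposed to compound for 24 h before reading; nearly all actives have a fitted effect of over 60% in size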
Summary of the method: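 AC50 values come from Hill-equation fits of luminescent intracellular ATP (CellTiter-Glo, 30 min, room temperature) following 24 h compound exposure at 37 C. Cells: LYMP2-007 lymphoblastoid line, 2500 per well, in complete culture medium.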

[12] = Cell Viability - LYMP2-008 (AID 980); also: nearly all actives have a fitted effect of over 60% in size
Summary of the method: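 Cytotoxicity determined from ATP-dependent luciferase luminescence (CellTiter-Glo) following 24 h compound exposure of human lymphoblastoid LYMP2-008 cells at 37 C. Concentration-response data fitted to the Hill equation to give AC50.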

[13] = Cell Viability - LYMP2-012 (AID 982);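 also: cellular ATP by luciferase luminescence where a drop means cytotoxicity; cells exposed to compound for one day before reading; nearly all actives have a fitted effect of over 55% in size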
[14] = Cell Viability - LYMP2-014 (AID 983); also: nearly all actives have a fitted effect of over 50% in size
Summary of the method: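 Intracellular ATP loss, read by luciferase luminescence, measures acute cytotoxicity after 24 h compound exposure of lymphoblastoid LYMP2-014 cells (2500/well, 37 C). Concentration-response data fitted to the Hill equation for AC50.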

[15] = Cell Viability - LYMP2-018 (AID 985); also: nearly all actives have a fitted effect of over 50% in size
Summary of the method: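 Viability read as CellTiter-Glo luminescence (cellular ATP) after 24 hr compound exposure at 37 C of 2500 LYMP2-018 lymphoblastoid cells/well, pre-plated 5 hr. Hill-equation modelling gave AC50.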

[16] = Cell Viability - LYMP1-002 - Assay at 40 hr (AID 994); also: nearly all actives have a fitted effect of over 60% in size
Summary of the method: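 Cytotoxicity was read as loss of cellular ATP (CellTiter-Glo luminescence) after 40 hr compound exposure at 37 C of 2500 LYMP1-002 lymphoblastoid cells per well. Concentration-response data were fitted with the standard Hill equation to give AC50.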

[17] = qHTS assay for small molecule agonists of retinoid X receptor alpha signaling (AID 588544; calls by dose curve); conditions: HEK293T RXRa-UAS-bla, beta-lactamase reporter, 18 h; 530 nm emission
[18] = biological target: Retinoic acid receptor RXR-alpha (Homo sapiens) (UniProt P19793); assay: as above
Retinoic acid receptor RXR-alpha (Homo sapiens), sequence (P19793 whole entry, looked up): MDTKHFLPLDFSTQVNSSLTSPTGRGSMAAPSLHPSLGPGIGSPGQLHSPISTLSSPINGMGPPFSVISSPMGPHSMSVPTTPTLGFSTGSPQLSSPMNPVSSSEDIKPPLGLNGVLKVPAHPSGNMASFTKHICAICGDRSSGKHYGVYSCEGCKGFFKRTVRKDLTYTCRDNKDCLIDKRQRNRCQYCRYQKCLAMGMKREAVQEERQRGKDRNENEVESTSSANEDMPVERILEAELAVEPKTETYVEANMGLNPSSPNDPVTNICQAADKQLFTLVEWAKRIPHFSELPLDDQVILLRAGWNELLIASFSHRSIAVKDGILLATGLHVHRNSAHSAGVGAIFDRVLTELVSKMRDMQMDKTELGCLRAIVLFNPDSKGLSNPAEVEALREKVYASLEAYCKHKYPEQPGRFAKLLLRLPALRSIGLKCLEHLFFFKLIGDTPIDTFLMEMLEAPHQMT

[19] = qHTS assay for small molecule antagonists of retinoid X receptor alpha signaling (AID 588546); conditions: HEK293T RXRa-UAS-bla, beta-lactamase ratio, antagonist mode; measured here: W530 green channel, cytotoxicity proxy;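 also: cells stimulated with 9-cis-retinoic acid as agonist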
Summary of the method: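 Beta-lactamase reporter inhibition, read as CCF4 fluorescence ratio (ex 405, em 460/530 nm) after 2 h at RT. HEK293T UAS-bla cells, 2500/well, were stimulated with 9-cis-RA at 500 or 100 nM final alongside test compound for 18 h at 37 C.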

[20] = qHTS assay for small molecule antagonists of the retinoid-related orphan receptor gamma (ROR-gamma) signaling pathway - cell viability counter screen (AID 720652; active = well fitted curve in the direction sought with a large enough effect in the repeat runs; an effect the other way counts as inactive or inconclusive;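 also: CHO reporter cells with doxycycline-induced ROR-gamma expression; compound exposure lasted 16 hr before ATP read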)
Summary of the method: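 Cytotoxicity counter screen: intracellular ATP (CellTiter-Glo luminescence) measured in the doxycycline-induced CHO RORE-luciferase reporter line after 16 hr compound exposure at 37 C, 5% CO2.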

Row | SMILES | Potency [1] | caspase-3 activation [2] | outcome [3] | outcome [4] | Potency [5] | Potency [6] | Potency [7] | Potency [8] | Potency [9] | Potency [10] | Potency [11] | Potency [12] | Potency [13] | Potency [14] | Potency [15] | Potency [16] | max response [17] | outcome [18] | max response [19] | Potency [20]
1 | OCC(Cl)CCl (stereo not drawn) | inactive | 2.02% (inactive) | inactive | inactive | inactive | inactive | inactive | inactive | inactive | inactive | inactive | inactive | inactive | inactive | inactive | inactive | -11.4% | inactive | -11.1% | inactive
2 | COC(=O)Nc1cccc(OC(=O)Nc2cccc(C)c2)c1 | 39.8 µM (active) | 1.17% (inactive) | inactive | inactive | inactive | inactive | inactive | inactive | inactive | inactive | inactive | inactive | inactive | inactive | inactive | inactive | 14% | inactive | -2.23% | inactive
3 | C=CC(=O)OCC(CC)CCCC (stereo not drawn) | inactive | -0.0566% (inactive) | inactive | inactive | inactive | inactive | inactive | inactive | inactive | inactive | inactive | inactive | inactive | inactive | inactive | inactive | -3.1% and -13.3% | inactive | -0.0756% and 2.94% | inactive
4 | Nc1ccc(-c2ccccc2)cc1 | inactive | 2.52% (inactive) | inactive | inactive | inactive | inactive | inactive | inactive | inactive | inactive | inactive | inactive | inactive | inactive | inactive | inactive | 9.85% | inactive | -4.26% | inactive
5 | Clc1cc(Cl)c(Cl)c(Cl)c1 | inactive | 0.108% (inactive) | inactive | inactive | inactive | inactive | inactive | inactive | inactive | inactive | inactive | inactive | inactive | inactive | inactive | inactive | 0.707% | inactive | -0.278% | inactive
6 | CN(C)C(=O)Nc1cccc(C(F)(F)F)c1 | inactive | 2.52% (inactive) | inactive | inactive | inactive | inactive | inactive | inactive | inactive | inactive | inactive | inactive | inactive | inactive | inactive | inactive | -22.3% and -23.1% | inactive | -7% and -2.56% | inactive
7 | Nc1ccc(Cl)c(Cl)c1 | inactive | 0.952% (inactive) | inactive | inactive | inactive | inactive | inactive | inactive | inactive | inactive | inactive | inactive | inactive | inactive | inactive | inactive | 3.91% | inactive | 2.84% | 
8 | C=C(C)CCl | inactive | -0.765% (inactive) | inactive | inactive | inactive | inactive | inactive | inactive | inactive | inactive | inactive | inactive | inactive | inactive | inactive | inactive | -6% | inactive | -2.4% | inactive
9 | CCOP(=S)(OCC)SCCSCC | inactive | -2.31% (inactive) | inactive | inactive | inactive | inactive | inactive | inactive | inactive | inactive | inactive | inactive | inactive | inactive | inactive | inactive | -7.08% and 7.34% | inactive | 7.97% and -18.3% | inactive
10 | O=[N+]([O-])CCO | inactive | -0.445% (inactive) | inactive | inactive | inactive | inactive | inactive | inactive | inactive | inactive | inactive | inactive | inactive | inactive | inactive | inactive | 10.9% | inactive | 2.49% | inactive
11 | Oc1cc(Cl)cc(Cl)c1 | inactive | -0.202% (inactive) | inactive | inactive | inactive | inactive | inactive | inactive | inactive | inactive | inactive | inactive | inactive | inactive | inactive | inactive | -13.2% | inactive | -2.61% | inactive
12 | CCOS(C)(=O)=O | inactive | 0.622% (inactive) | inactive | inactive | inactive | inactive | inactive | inactive | inactive |  | inactive | inactive | inactive | inactive | inactive | inactive | -9.22% | inactive | -8.7% | inactive
13 | ClC(Cl)Br | inactive | 0.703% (inactive) | inactive | inactive | inactive | inactive | inactive | inactive | inactive | inactive | inactive | inactive | inactive | inactive | inactive | inactive | -4.86% | inactive | 1.73% | inactive
14 | C=CCCC#N | inactive | -1.73% (inactive) | inactive | inactive | inactive | inactive | inactive | inactive | inactive | inactive | inactive | inactive | inactive | inactive | inactive | inactive | -8.63% | inactive | -6.48% | inactive
15 | Cc1ccccc1[N+](=O)[O-] | inactive | 0.646% (inactive) | inactive | inactive | inactive | inactive | inactive | inactive | inactive | inactive | inactive | inactive | inactive | inactive | inactive | inactive | -2.95% | inactive | -5.55% | inactive
